In PubChem BioAssay (NCI):
Compounds without any hit were thinned out: in the full panel of roughly 79,000, 15% have a hit. Values without a mark were called inactive. Active and inactive are the calls of the source. Cut-off read from the data, not from the text of the source: active = growth inhibition above about 70%; inactive = the rest.

Legend:
[1] = NCI Yeast Anticancer Drug Screen. Data for the rad50 strain (AID 155);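 note: 0% = growth of vehicle-only cultures of the same strain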; conditions: S. cerevisiae rad50 strain growth inhibition, stronger effect = higher value
Summary of the method: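 Relative growth inhibition (compound vs vehicle) was measured in yeast with a defined repair-gene alteration.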

[2] = NCI Yeast Anticancer Drug Screen. Data for the mec2-1 strain (AID 157); conditions: S. cerevisiae mec2-1 strain, stronger effect = higher value
Summary of the method: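 Compounds were applied to mec2-1 yeast cells. Their growth was then compared with that of vehicle-treated cultures to give growth inhibition.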

[3] = NCI Yeast Anticancer Drug Screen. Data for the sgs1 mgt1 strain (AID 161);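 note: 0% = growth of cultures given vehicle only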; conditions: S. cerevisiae sgs1 mgt1 strain, stronger effect = higher value
Summary of the method: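 This yeast growth screen uses a strain with defined DNA-repair lesions; compound-treated growth is compared with vehicle-treated growth.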

[4] = NCI Yeast Anticancer Drug Screen. Data for the cln2 rad14 strain (AID 165);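 note: 0% = growth equal to vehicle treated cultures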; conditions: S. cerevisiae cln2 rad14 strain, stronger effect = higher value
Summary of the method: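 Strain: cln2 rad14 yeast, altered in cell cycle control and DNA damage repair. Read-out: growth inhibition vs vehicle.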

[5] = NCI Yeast Anticancer Drug Screen. Data for the bub3 strain (AID 167); conditions: S. cerevisiae bub3 mutant strain, stronger effect = higher value
Summary of the method: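 Screening used yeast with an engineered genetic alteration affecting cell cycle control. Compound-exposed cultures were compared with vehicle cultures, and reduced growth was taken as inhibition.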

[6] = NCI Yeast Anticancer Drug Screen. Data for the mlh1 rad18 strain (AID 175); conditions: S. cerevisiae mlh1 rad18 strain growth inhibition, stronger effect = higher value
Summary of the method: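 A repair-deficient yeast strain is exposed to test compound, and growth is scored relative to vehicle-treated controls.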

[7] = at 5.0 µM (retest, dose inferred, filed as 0.5)
[8] = at 50.0 µM (retest, dose inferred, filed as 5.0)

SMILES	growth inhibition [1, 7] [%]	growth inhibition [1, 8]	growth inhibition ([1]; at 50.0 µM)	growth inhibition [2, 7] [%]	growth inhibition [2, 8]	growth inhibition ([2]; at 50.0 µM)	growth inhibition [3, 7] [%]	growth inhibition [3, 8]	growth inhibition ([3]; at 50.0 µM)	growth inhibition [4, 7] [%]	growth inhibition [4, 8]	growth inhibition ([4]; at 50.0 µM)	growth inhibition [5, 7] [%]	growth inhibition [5, 8]	growth inhibition ([5]; at 50.0 µM)	growth inhibition [6, 7] [%]	growth inhibition [6, 8]	growth inhibition ([6]; at 50.0 µM)
Oc1cccc(-c2nc(-c3ccccc3)c(-c3ccccc3)[nH]2)c1	57	58%	98.5% (active)	-2	22%	98.8% (active)	29	69%	53.1%	8	22%	99.2% (active)	32	43%	98.8% (active)	29	43%	98.5% (active)
COc1cc(Nc2ccc(O)cc2)c2ncccc2c1	34	93% (active)	94.9% (active)	18	97% (active)	69.2%	16	97% (active)	94.7% (active)	5	89% (active)	21.1%	7	94% (active)	45.3%	33	96% (active)	94.5% (active)
Cc1ccc(C(=O)C(CCC#N)(CCC#N)CCC#N)cc1	-8	-5%	-13.7%	-8	-17%	-0.25%	-1	-11%	8.85%	-15	-3%	-6.25%	12	15%	1.1%	4	-6%	4.3%
CCc1nc2ccc(N=NN(C)C)cc2[nH]1	21	73% (active)	84.5% (active)	19	80% (active)	92% (active)	18	96% (active)	74.2% (active)	22	87% (active)	88.1% (active)	18	97% (active)	88.5% (active)	24	91% (active)	91.3% (active)
O[C@H](CNCCS)[C@@H](O)CNCCS	-1	14%	78% (active)	2	28%	54%	-6	27%	80.1% (active)	17	7%	28.5%	-4	17%	40%	-5	3%	79.3% (active)
O=C(NC(c1ccccc1)N1CCOCC1)c1ccccc1 (configuration not stated)	2	-1%	99% (active)	-7	7%	95.6% (active)	0	-3%	96.3% (active)	-2	3%	76.9% (active)	-3	-2%	83.4% (active)	-9	-1%	98.8% (active)
O=C(NC(Cc1ccccc1)C(=O)O)c1ccncc1 (configuration not stated)	-2	-12%	61.6%	-1	-7%	28.9%	0	-5%	63.2%	-1	-11%	57.2%	-1	-2%	44.1%	-1	-6%	46.1%
Cc1ccc(O)c(C(C)c2ccccc2)c1 (configuration not stated)	6	97% (active)	99.2% (active)	-20	99% (active)	99.6% (active)	-3	97% (active)	98.8% (active)	-8	96% (active)	98.8% (active)	21	98% (active)	98.8% (active)	2	98% (active)	99.1% (active)
CCCCCCC(C)OC(=O)c1ccccc1C(=O)O (configuration not stated)	7	17%	11.5%	-11	10%	0.2%	-6	16%	17.9%	6	31%	63.5%	-3	9%	13.3%	-13	12%	14.8%
